A selection: hits, their analogues and other compounds. The true share with any hit is near 2.9%.
FadD28 FP inh: M. tuberculosis FadD28 bisubstrate binding inhibition; FadD28 bisubstrate probe binding, fluorescence polarization; inhibition, % at 12.5 µM; 0.22% of 360,000 active; in the data active means inhibition above about 8.5%, passing the limit was not always enough
GDH-TPI counter-1: counter-screen for M. tuberculosis FBA inhibitors: GDH-TPI coupled enzymes; 1.2% of 360,000 active; inhibition, % at 4.8 µM; GDH-TPI coupled enzyme counterscreen, NADH absorbance; in the data active means inhibition above about 30%;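 further: 0% = DMSO wells and 100% = wells lacking the enzyme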
Mtb hypoxia rep: inhibitors of hypoxia-regulated fluorescent reporter in Mycobacterium tuberculosis; 0.1% of 300,000 active; M. tuberculosis hypoxia-regulated fluorescent reporter, fluorescence; fluorescence inhibition, % (test concentration not listed); in the data active means fluorescence inhibition mostly above about 23%, no sharp cut-off; inactive means mostly below about 17%
Mtb BioA inh: blocks M. tuberculosis BioA enzyme activity; purified M. tuberculosis BioA enzyme, plate reader; inhibition, % at 9.99 µM; 0.096% of 360,000 active; AID 602481; in the data active means inhibition above about 40%
Mtb FBA inh: Mtb fructose-bisphosphate aldolase inhibition | P9WQA3 | purified M. tuberculosis FBA, fluorescence read-out | inhibition, % at 1 µM | 2.3% of 360,000 active | AID 588726;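 further: 0% = vehicle and 100% = reference inhibitor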
Target sequence (P9WQA3 whole entry, looked up): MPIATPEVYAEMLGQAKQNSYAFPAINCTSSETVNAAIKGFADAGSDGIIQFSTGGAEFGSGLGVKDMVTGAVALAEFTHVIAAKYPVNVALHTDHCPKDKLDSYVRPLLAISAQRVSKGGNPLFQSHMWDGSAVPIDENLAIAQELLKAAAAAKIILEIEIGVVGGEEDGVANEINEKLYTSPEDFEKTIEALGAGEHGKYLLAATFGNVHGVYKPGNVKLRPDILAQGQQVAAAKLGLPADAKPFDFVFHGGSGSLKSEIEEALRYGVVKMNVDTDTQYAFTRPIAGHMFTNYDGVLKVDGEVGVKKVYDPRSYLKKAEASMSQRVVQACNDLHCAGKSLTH
Mtb FBA inh conf: Mtb FBA inhibition, confirmed | inhibition, % at 1 µM | shares compounds with Mtb FBA inh | 78% of 5,600 active | AID 651616 | purified M. tuberculosis FBA, fluorescence read-out;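 further: 0% = vehicle wells and 100% = reference inhibitor wells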
GDH-TPI counter-2: GDH-TPI inhibition counter-screen for FBA inhibitors; shares compounds with Mtb FBA inh; GDH-TPI coupled enzyme counterscreen, fluorescence; inhibition, % at 1 µM; 81% of 5,600 active; AID 652141; in the data active means inhibition above about 10%
GDH-TPI DR: GDH-TPI dose response counter-screen for Mtb FBA; GDH-TPI coupled enzyme assay, fluorescence, artifact counterscreen; IC50, µM; 79% of 170 active; AID 652145; shares compounds with Mtb FBA inh; call rule not given here
* = called active by the depositor; nt = not tested or not shown; + = active, no number. Unless noted, no stated cut-off is given here; in the data, active means inhibition above about 27%; inactive means the rest.

SMILES	FadD28 FP inh	GDH-TPI counter-1	Mtb hypoxia rep	Mtb BioA inh	Mtb FBA inh	Mtb FBA inh conf	GDH-TPI counter-2	others
Cc1nc2ccc(-c3nc4cc(N)ccc4o3)cc2[nH]1	-11	21	11	0	12	nt	nt
Cc1c(C)n2c(SCC(=O)NC3CCCCC3)nnc2[nH]c1=O	-2	4	1	nt	32*	-3	-4
CC(=O)NN1C(=O)c2ccccc2NC1c1ccccn1 (stereo not given)	-2	0	9	-2	27*	14	10	GDH-TPI DR=6*
CSCC[C@H](NC(=O)CCn1nnc2ccccc2c1=O)C(=O)O	-3	-2	2	1	-8	nt	nt
Cc1cc(C(=O)N/N=C/c2ccccc2)c(C)o1	-2	4	nt	1	0	nt	nt
CCN(CC)C(=O)COc1ccc2c(c1)C(=O)CC(C)(C)O2	-1	9	-9	-1	59*	87*	72*
NC(=O)c1nsc(C(=O)N(c2ccccc2)C(C(=O)NCc2ccc(F)cc2)c2ccc(O)cc2)c1N (stereo not given)	-4	4	4	nt	37*	-2	-5
Cc1ccc(-c2cc(C(=O)OCC(=O)Nc3cc(C)on3)c3ccccc3n2)c(C)c1	-7	9	nt	-2	103*	58*	50*
O=C(Nc1ccccc1)/C(=C\c1cccs1)NC(=O)c1ccccc1	0	23	-7	nt	-1	nt	nt
Cc1ccccc1NC(=O)Cn1c(C)nc2ccc(N)cc2c1=O	-3	10	10	-1	61*	17	0	GDH-TPI DR=2.8*
CC1=CN2CC(O)CN=C2C=C1 (stereo not given)	-3	5	8	-1	38*	128*	97*
Cc1ccc(S(=O)(=O)NN2C(=O)c3ccccc3NC2c2cccc(O)c2)cc1 (stereo not given)	-4	1	7	nt	3	nt	nt
O=C(Nc1nc2c(F)cccc2s1)C1CC1	-4	-6	3	-2	-5	nt	nt
CCN(CC)CCN(C(=O)c1ccc2c(c1)OCCO2)c1nc2cc3c(cc2s1)OCO3	-3	4	3	0	-1	nt	nt
COc1cccc(NC(=O)c2sc3nc(N4CCOCC4)c4c(c3c2N)CCCC4)c1	-1	14	8	-1	29*	48*	45*
O=C(NCCCSc1ccccc1)c1cc(Cl)ccc1O	0	9	17	1	36*	68*	48*
CCOC(=O)c1sc(C)c2c1NC(C)(c1cccs1)NC2=O (stereo not given)	-3	10	-8	1	35*	147*	109*
CC(=O)C(Cc1ccc(Cl)nc1)Cc1ccc(Cl)nc1	-1	-4	10	nt	0	nt	nt
NC(Cn1cncn1)=NNC(=O)C(=O)Nc1ccccc1	nt	nt	3	nt	nt	nt	nt
CCCOP(=O)(OCCC)c1nc(-c2ccccc2)oc1NCc1ccccc1	0	12	-1	-1	57*	1	-1
CCS(=O)(=O)Nc1ccc2c(c1)C(=O)N(C)C[C@H](OC)[C@@H](C)CN(CC1CCCCC1)[C@H](C)CO2	nt	nt	nt	6	nt	nt	nt
Cc1ccc(CNC(=O)c2cc3c(=O)n4ccccc4nc3n(Cc3ccco3)c2=N)cc1	-1	22	-3	0	63*	54*	48*
Cc1[nH]n(S(=O)(=O)c2ccccc2)c(=O)c1N=Nc1cccc(Cl)c1	-1	4	7	-2	0	nt	nt
COc1ccc(NC(=S)NN2C(C)CCCC2C)cc1 (stereo not given)	-2	1	6	-1	-1	nt	nt
C[C@@H]1CN([C@@H](C)CO)C(=O)c2cc(C3=CCCC3)cnc2O[C@H]1CN(C)C(=O)c1cccnc1	nt	nt	nt	0	nt	nt	nt
SMILES	FadD28 FP inh	GDH-TPI counter-1	Mtb hypoxia rep	Mtb BioA inh	Mtb FBA inh	Mtb FBA inh conf	GDH-TPI counter-2	others
CCCCn1nc2cc(C(=O)NCc3ccc4c(c3)OCO4)ccc2c1OCC	2	-1	2	-1	34*	176*	141*
O=C(O)COc1ccc(/C=C/c2ccc3cccc([N+](=O)[O-])c3n2)cc1	0	26	-2	2	-4	nt	nt
O=C(O)CCC(=O)NN1C(=O)c2ccccc2NC1c1ccc(F)cc1 (stereo not given)	-1	3	7	nt	40*	127*	95*
CCN(CC)C(=O)[C@H]1C[C@H](CC(=O)NCCc2ccccn2)C(=O)N2CCc3c([nH]c4cc(-c5ccco5)ccc34)[C@]12C	-3	9	-2	-2	40*	52*	44*
O=c1[nH]c2c(=O)[nH]cnc2nc1-c1ccccc1	-2	3	-1	nt	74*	56*	42*
CCOC(=O)C1(C(=O)OCC)COC(=O)C1CN1Cc2cc3ccccc3nc2C1 (stereo not given)	0	4	nt	-1	2	nt	nt
CN(C)c1ccc(C=NNC(=O)CN2CCN(c3ccc(F)cc3)CC2)cc1	nt	nt	10	nt	nt	nt	nt
Cn1c(-c2cccs2)nc2ccccc21	2	-4	nt	0	59*	11	-4	GDH-TPI DR=2.6*
O=C(NCCCN1CCCC1=O)c1cc(-c2ccc(F)cc2)nc2ccccc12	-3	22	-1	2	19	nt	nt
COc1cc(C(=O)NCC(=O)OCC(=O)Nc2ncc(Cl)cc2Cl)cc(OC)c1OC	-3	-6	8	nt	0	nt	nt
CN1CCN(C(=O)C[C@H]2CC[C@@H]3[C@@H](COc4ccc(NC(=O)C5CC5)cc4C(=O)N3C)O2)CC1	nt	nt	nt	1	nt	nt	nt
O=C(O)c1ccc2nc(-c3ccccc3)sc2c1	0	4	0	0	3	nt	nt
C[C@@H]1CN([C@@H](C)CO)C(=O)c2cc(C#Cc3cccnc3)cnc2O[C@@H]1CN(C)S(=O)(=O)c1ccccc1F	nt	nt	nt	2	nt	nt	nt
O=C(N/N=C/c1ccc(O)c(O)c1)c1ccc(-n2cnnn2)cc1	0	25	nt	0	52*	52*	52*
Cc1ccc2cc3cc(C(=O)NCCCN4CCc5ccccc5C4)oc3nc2c1	-9	35*	nt	0	70*	184*	134*
Cc1cc(=O)oc2cc(OCC(=O)OCC(=O)Nc3ccc(C(C)C)cc3)ccc12	-2	6	6	nt	29*	86*	69*
COc1ccc(C(=O)NCCCNc2nc3cc(C)cc(C)c3cc2C#N)cc1	0	0	nt	-1	37*	3	-6
CCN(CC)c1ccc(C=NNC(=O)CNC(=O)c2ccc3c(c2)OCCO3)cc1	nt	nt	8	nt	nt	nt	nt
CC1(C)Cc2nc3sc4c(N(CCO)CCO)nnnc4c3cc2CO1	1	1	19	nt	36*	+	188*
COCCCn1c(N)c(C(=O)NCCC(C)C)c2nc3ccccc3nc21	0	2	5	nt	34*	74*	62*

Screening results: PubChem BioAssay, several laboratories
